Source: PubChem (National Center for Advancing Translational Sciences (NCATS))
DT40 TDP1 CPT: qHTS for Inhibitors of human tyrosyl-DNA phosphodiesterase 1 (TDP1): qHTS in cells in presence of CPT. chicken DT40 Tdp1-/-;hTDP1 cells + 20 nM CPT, ATP luminescence, 48 h. AID 686979, 2013. 420,000 compounds, 12% hits. Potency, µM (series often up to 46.2 µM), without a hit: at the highest dose activity change, negative = growth inhibition, most hits filed as inhibitors; note: potency is the fitted concentration of half-maximal effect; nearly all actives have a fitted effect of over 55% in size
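Chicken DT40 Tdp1-/- cells complemented with human TDP1, 400 cells/well, exposed to compounds plus 20 nM camptothecin for at least 48 h at 37 C; viability read as ATP content by CellTiter-Glo luminescence.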
uPA generation: qHTS for Inhibitors of Cell Surface uPA Generation | cell surface uPA generation assay, qHTS | AID 540303, 2011 | Potency, µM (highest dose often 38.3 µM), for inactives: at the highest dose activity change, negative = inhibition, actives largely listed as inhibitors | 330,000 compounds, 0.31% hits; active = well fitted inhibition curve with a large enough effect; inconclusive = small, poorly fitted or top-dose-only effect; inactive = no such curve, though single readings can be large or run the other way; tested in mouse RAW 264.7 cells; note: potency is the fitted concentration of half-maximal effect; nearly all actives have a fitted effect of over 55% in size
HT1080-NT tox: qHTS for induction of synthetic lethality in tumor cells producing 2HG: qHTS for the HT-1080-NT fibrosarcoma cell line | HT-1080-NT fibrosarcoma viability, CellTiter-Glo ATP luminescence, 48 h | Potency, µM (top dose mostly 46.1 µM), for inactives: at the top dose activity, negative = less viability, usual class: cytotoxic | 360,000 compounds, 1.6% hits | AID 686970, 2013;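 note: NT is the 2HG producing partner of a matched IDH1 knockdown line; potency is the fitted concentration of half-maximal effect; 0% = DMSO-treated cells and -100% = media-only wells without cells; nearly all actives have a fitted effect of over 55% in size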
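Viability of the 2HG-overproducing fibrosarcoma line after 48 hours of compound exposure at 37 degrees C was determined by luminescence with CellTiter-Glo, and concentration-effect curves were then fitted and categorized.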
IL-1B inflam inh: qHTS for Inhibitors of Inflammasome Signaling: IL-1-beta AlphaLISA Primary Screen; THP-1 LPS/ATP IL-1B secretion, AlphaLISA, 16 h; active compounds read low; activity change, % at 57.5 µM; 360,000 compounds, 4.7% hits; AID 743279, 2014; in the data active = activity change below about -50%; inconclusive = mostly about -30% to -49%
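Secreted IL-1B measured by AlphaLISA bead assay after 16 h compound exposure of THP-1 cells; compounds (final up to 57.5 uM) added 1 h before LPS (250 ng/mL) and ATP (1.25 mM) stimulation; lower signal means less secretion.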
DT40 TDP1 no CPT: qHTS for Inhibitors of human tyrosyl-DNA phosphodiesterase 1 (TDP1): qHTS in cells in absence of CPT. Potency, µM (titrated, usually from 46.2 µM), for inactives: top-dose activity change, negative = growth inhibition, hits mostly inhibitors. DT40 Tdp1-/- hTDP1 cells, no CPT, ATP luminescence, 48 h. 420,000 compounds, 15% hits; note: potency is the fitted concentration of half-maximal effect; nearly all actives have a fitted effect of over 55% in size
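Chicken DT40 Tdp1-/- cells complemented with human TDP1, screened without camptothecin (DMSO vehicle only), 400 cells/well. Compounds pin-transferred, cells incubated at 37 °C for at least 48 hr. Growth read as ATP-dependent luminescence (CellTiter-Glo, 30 min at RT).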
HT1080 IDH1KD tx: qHTS for induction of synthetic lethality in tumor cells producing 2HG: qHTS for the HT-1080-IDH1KD cell line; HT-1080 IDH1 knockdown viability, ATP luminescence, 48 h; Potency, µM (top dose mostly 46.1 µM), inactives show at the top dose activity, negative = toxicity, usual class: cytotoxic; 360,000 compounds, 2% hits;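 note: potency is the fitted concentration of half-maximal effect; 0% = DMSO wells and -100% = cell-free medium wells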
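Using the IDH1-knockdown HT-1080 line run in the same batch and compound series as the NT line, viability after 48 h at 37 °C was determined by CellTiter-Glo luminescence and expressed as % activity.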
* hit, by the source's call; ? = inconclusive; . = no result given; [ ] = remark or other dose. A selection: hits, their analogues and other compounds. The true share with any hit is near 19%. Unless noted, calls come from the whole dose curve; as a rule, active = well fitted curve in the direction sought with a large enough effect; inconclusive = small, poorly fitted or top-dose-only effect, or another doubt; inactive = no such curve, though single readings can be large; an effect the other way counts as inactive or inconclusive. Unless noted, % is set by controls: 0 for no effect and ±100 for the full control effect.

SMILES | DT40 TDP1 CPT | uPA generation | HT1080-NT tox | IL-1B inflam inh | DT40 TDP1 no CPT | HT1080 IDH1KD tx
COc1cc(=O)n2c(c1C(=O)N(C)Cc1cscn1)CCN(C(=O)c1cccc(C)c1C)CC2 | -1% | . | . | . | -8% | .
O=C(c1cc([N+](=O)[O-])ccc1Cl)N1CCN(Cc2ccccc2)CC1 | -10% | 0% | 1% | -53* | -9% | -4%
CC(=O)c1ccc(N2CCN(S(=O)(=O)c3ccc4c(c3)CC(C)N4C(=O)C3CCC3)CC2)cc1 (configuration not stated) | 7.3µM* | . | . | . | 5.8µM* | .
CCOC(=O)[C@H]1[C@H]2COc3ccc(C)cc3[C@@H]2N2C(=O)c3ccc(C)cc3NC(=O)[C@@]12C | 23µM* | 7% | -3% | 0 | ? | -4%
CC(=O)c1ccc(NC(=O)c2cccc(NC(=O)N3CCSc4ncccc43)c2)cc1 | -2% | . | . | . | -25% | .
COc1ccc(-c2oc3ccccc3c2C(=O)OCc2ccc(O)cc2)cc1 | -17% | 5% | ? | -29 | -15% | -10%
CCCCNC(=O)C(NC(=O)c1ccc2c(c1)OCO2)C(=O)c1ccccc1 (configuration not stated) | -16% | . | -3% | 27 | -9% | -9%
O=c1c(-c2ccco2)[n+]([O-])c2ccccc2n1OCc1ccccc1 | 12µM* | ? | 7% | -21 | 12µM* | 5%
CN(C)CCNc1ncnc2ccccc12 | -6% | 5% | 6% | 39 | -12% | 0%
COc1ccc(CCN2C(=O)c3[nH]nc(-c4ccccc4O)c3C2c2cccc(Cl)c2)cc1 (configuration not stated) | 23µM* | -9% | 23µM* | -26 | 21µM* | 12µM*
Cc1cccc(C)c1NC(=O)C(c1cc2ccccc2o1)N1CCN(C)CC1 (configuration not stated) | -13% | . | -18% | 7 | -12% | 0%
CCSc1nnc(NC(=O)Cc2cc(OC)c(OC)c(OC)c2)s1 | 1% | 4% | 1% | 0 | 13% | -4%
COC(=O)c1cc2oc3ccccc3c2n1Cc1nc(-c2cccc(Cl)c2)oc1C | -12% | . | . | . | -4% | .
COc1ccc(NS(=O)(=O)c2cc3c(cc2C)N(C)CCO3)cc1 | ? | -14% | -2% | 19 | ? | -5%
NC(=O)CSc1ncc2c(n1)-c1ccccc1N(Cc1ccccc1)S2(=O)=O | -25% | . | . | . | -8% | .
O=C(CCc1ccccc1)N/N=C/c1cc(Br)ccc1O | 2.6µM* | -7% | ? | 20 | 4.1µM* | ?
Cc1ccc(C)c(NC(=O)CN(C)C(=O)CN2C(=O)NC3(CCc4ccccc43)C2=O)c1 (configuration not stated) | 9.2µM* | -6% | 0% | 1 | 8.2µM* | 7%
COc1cccc(N2CC(NC(=O)C3CC3)CC2=O)c1 (configuration not stated) | 10% | . | . | . | 1% | .
COc1ccc(-c2nc(CSCC(=O)N3CCN(c4ccc(OC)cc4)CC3)c(C)o2)cc1 | ? | . | . | . | 10µM* | .
Cc1ccc(NC(=O)c2cccc(S(=O)(=O)N3CCN(c4ccccc4)CC3)c2)nc1 | 21µM* | -8% | -20% | -29 | 21µM* | -23%
Cc1ccc(-c2ccc(CN3C(C(C)C)C(=O)N(Cc4cn(CC5CCCCC5)nn4)CCS3(=O)=O)cc2)cc1 (configuration not stated) | 12µM* | . | ? | -24 | 8.2µM* | ?
COCCNC(=O)C1(C)CCCN(C(=O)CCc2ccccc2)C1 (configuration not stated) | -18% | . | 17% | -6 | -5% | 4%
CCN1CCN(S(=O)(=O)CC2(C)C3CCC2(C)C(=O)C3Br)CC1 (configuration not stated) | -7% | -5% | -3% | -6 | 1% | -13%
COc1ccc(CN(Cc2ccco2)C(=O)COc2ccccc2OC)cc1 | ? | . | . | . | 18µM* | .
CC1CCN(Cc2nc3c(c(=O)n(C)c(=O)n3C)n2CCCc2ccccc2)CC1 | ? | 0% | 0% | -6 | 16µM* | 11%
SMILES | DT40 TDP1 CPT | uPA generation | HT1080-NT tox | IL-1B inflam inh | DT40 TDP1 no CPT | HT1080 IDH1KD tx
Cc1nc(NC(=O)CCN2C(=O)C3CC=CCC3C2=O)sc1C (configuration not stated) | -6% | -5% | 3% | -8 | 2% | 3%
CN=c1scc(-c2ccc(F)cc2)n1/N=C/c1ccc(O)c(O)c1 | 1.2µM* | -13% | ? | 50 | 0.82µM* | 8.2µM*
CC(=O)N1CCc2cc(S(=O)(=O)CCC(=O)N3CCN(c4cccc(C)c4C)CC3)ccc21 | 16µM* | . | . | . | 15µM* | .
COCCc1nn2c(=O)cc(COC(=O)c3ccccc3C)nc2s1 | 0% | . | . | . | -19% | .
CO[C@H]1CN(C)C(=O)c2ccc(NC(=O)C3CCC3)cc2OC[C@H](C)N(Cc2ccc(F)cc2)C[C@@H]1C | ? | . | 1% | -70* | ? | -1%
CCn1c(SCC(=O)c2cc(C)ccc2C)nc2cc(S(=O)(=O)N3CCOCC3)ccc21 | ? | 0% | -7% | 11 | 18µM* | 0%
O=C(CSC1=Nc2ccccc2C2=NC(CCC(=O)NC3CCCCC3)C(=O)N12)Nc1cccc(C(F)(F)F)c1 (configuration not stated) | ? | . | . | . | 23µM* | .
COc1ccc(OC)c(-c2csc(NC(=O)CSc3nnnn3C)n2)c1 | -4% | 1% | 13% | -10 | -1% | 13%
O=C(CCCCCNC(=O)N1CCn2c1nc1ccccc12)NCCc1ccccc1 | ? | -4% | 2% | 0 | ? | 2%
COCC(C)n1c(SCC(=O)Nc2nccs2)nc2ccccc2c1=O (configuration not stated) | -18% | 7% | -2% | -2 | -27% | 2%
Cc1cncn1CCc1nc2c3ccccc3nc(SCC(=O)Nc3cccc(Cl)c3)n2n1 | 18µM* | -24% | -17% | -97* | 7.3µM* | -17%
Cc1cccc(C(=O)OCN2C(=O)c3ccccc3C2=O)c1[N+](=O)[O-] | -1% | -3% | ? | -4 | 7% | 10%
Cc1nn(CC(=O)N2CCc3ccccc3C2)c(C)c1Cl | -14% | 0% | 4% | -10 | -20% | 3%
